The nature of test [1]: inhibitors of TNFa-induced NFkB p65 translocation, primary screen, imaging, HUVEC, MLSMR starter and 10KST1 sets (AID 438;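 active = inhibition above 20% together with a positive visual image hit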;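 note: compound added about 3h40 before a 20 min TNFalpha stimulation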;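 for inhibition: signal is the nuclear over cytoplasmic p65 intensity ratio per well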). The conditions noted are these: HUVEC TNFa-induced p65 nuclear translocation; cell count: measured here: nuclei count (cytotoxicity indicator), at 2.08 µM; inhibition: at 2 µM, stronger effect = higher value, 0% TNFa-plus-vehicle, 100% no-TNFa wells.
Test [2] can be described thus: reduction of polyQ htt aggregates in cells – imaging, exon1htt(103Q)mCFP cells, high-content imaging, primary screen (AID 483;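 active = visual image review flags a hit and inhibition of aggregation exceeds 20%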;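 note: compound exposure lasted 3 days before fixation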;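 for nuclei count: percent of the per-plate median nuclei count of sample wells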). To be noted: exon1htt(103Q)mCFP cell line, aggregate imaging, at 2 µM; inhibition of aggregation: stronger effect = higher value; nuclei count: measured here: cell count, toxicity.
Test [3] is described as follows: endothelial E-selectin expression blockers – imaging, HUVEC, immunofluorescence, MLSMR starter and 10KST1 sets, primary screen (AID 487;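 active = visually confirmed hit in the image check and inhibition above 20%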;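 for inhibition: signal is fraction of cell area covered by stained E-selectin grains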;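 for nuclei count: 100% = median nuclei count of all wells on the same plate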). The conditions noted are these: HUVEC TNFalpha-induced E-selectin immunofluorescence imaging, at 2 µM; inhibition: stronger effect = higher value; nuclei count: measured here: cell number, toxicity.
Test [4] deals with Voltage-gated potassium channel subunit beta-2 (Rattus norvegicus) (UniProt P62483). The experiment in a line: inhibitors of rat Kvbeta2 reductase activity – biochemical, NADPH fluorescence, primary screen (AID 622;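 active = fluorescence slope higher than the sample average by over 3 SD, cut at about -0.22 in these data, passing the limit was not always enough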;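 note: slope of raw intensity against log time taken from 70 to 1610 s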). To be noted: recombinant KvBeta, 4-cyanobenzaldehyde reduction, at 10 µM, stronger effect = higher value.
For test [5] the target is unchanged. The experiment in a line: enhancers of rat Kvbeta2 NADPH turnover – biochemical, NADPH fluorescence, primary screen (AID 623;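 active = NADPH fluorescence slope more negative than the mean of all samples by about 3 SD, 99.7% confidence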;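 note: fluorescence intensity change per second fitted from 20 to 320 s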). To be noted: Recombinant KvBeta, NADPH fluorescence decrease slope, 10 min; at 10 µM; stronger effect = lower value.
For test [6], the target named is Alpha-2C adrenergic receptor (Homo sapiens) (UniProt P18825). The experiment in a line: compounds altering alpha2C-coupled GIRK flux – cell-based, HEK293 alpha2C/GIRK1/2, thallium flux, primary screen (AID 624;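 active = fluorescence slope after compound addition differing from the mean of all screened samples at 99.7% confidence, in either direction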;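 note: slope of fluorescence ratio to pre-addition baseline per second over 15 to 24 s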). The conditions noted are these: thallium flux BTC fluorescence, at 10 µM, actives lie on both sides.
Test [7] in a line: blockers of RIG-like receptor reporter activation – cell-based, Sendai virus stimulus, luciferase, 10K MLSCN set, TLR/RLR signaling modifier project, primary screen (AID 602276;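 active = inhibition at or above 50% at 10 µM; inactive = inhibition below 50%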;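 note: firefly luciferase from ISG56 promoter only with Renilla not read in this screen; 0% = Sendai virus plus DMSO and 100% = medium plus DMSO without virus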). To be noted: HEK293 RL24 IRF3 luciferase reporter, at 10 µM, stronger effect = higher value. Background: Reporter assays use an easily measured gene product as a stand-in for the process of interest.
Test [8] in a line: TLR3 IRF3 reporter activation blockers – cell-based, poly I:C stimulus, luciferase, 10K MLSCN set, primary screen (AID 602277). The conditions noted are these: HEK293-TLR3 RL24 IRF3 luciferase reporter, at 10 µM, stronger effect = higher value.

Calls of active or inactive are those of the source.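 Rule for the calls, unless noted: active = inhibition of the reporter signal at or above 50%; inactive = inhibition below 50%.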

Sequence of Alpha-2C adrenergic receptor (Homo sapiens) (P18825 whole entry, looked up): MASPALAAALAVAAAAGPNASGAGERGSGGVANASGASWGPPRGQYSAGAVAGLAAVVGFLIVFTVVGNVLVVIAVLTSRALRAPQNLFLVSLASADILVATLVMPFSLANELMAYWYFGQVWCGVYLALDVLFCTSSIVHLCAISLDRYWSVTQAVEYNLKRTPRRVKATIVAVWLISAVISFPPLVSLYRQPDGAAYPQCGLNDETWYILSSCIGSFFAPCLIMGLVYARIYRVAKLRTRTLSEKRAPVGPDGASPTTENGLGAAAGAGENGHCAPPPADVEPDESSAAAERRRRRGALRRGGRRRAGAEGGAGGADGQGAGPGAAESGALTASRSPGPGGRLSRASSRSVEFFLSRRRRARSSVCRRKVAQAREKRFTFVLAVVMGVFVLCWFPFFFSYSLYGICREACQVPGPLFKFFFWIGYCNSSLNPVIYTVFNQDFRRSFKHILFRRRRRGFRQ
Sequence of Voltage-gated potassium channel subunit beta-2 (Rattus norvegicus) (P62483 whole entry, looked up): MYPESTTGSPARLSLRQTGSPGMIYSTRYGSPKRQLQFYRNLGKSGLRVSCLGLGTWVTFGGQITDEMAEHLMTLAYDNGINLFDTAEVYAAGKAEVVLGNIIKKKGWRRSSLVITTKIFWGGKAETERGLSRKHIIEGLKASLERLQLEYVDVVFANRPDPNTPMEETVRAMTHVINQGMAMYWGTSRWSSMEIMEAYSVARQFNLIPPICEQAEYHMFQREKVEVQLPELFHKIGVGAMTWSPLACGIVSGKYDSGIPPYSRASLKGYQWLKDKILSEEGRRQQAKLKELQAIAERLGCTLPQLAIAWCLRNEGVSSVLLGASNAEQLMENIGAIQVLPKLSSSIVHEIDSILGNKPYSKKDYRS

For orientation: inhibition means the drop in the measured response relative to a control, in per cent. As to `CCCCCn1c(CN2CCN(C)CC2)nc2c1c(=O)n(C)c(=O)n2C`, the cell count in test [1] turned out to be 521. In addition, the inhibition in test [1] was -1.4% (inactive); in test [3], 0.3% (inactive); in test [7], 1.18% (inactive); in test [8] it was 43.6% (inactive). Also, in test [2], the inhibition of aggregation is -17.1% (inactive). The results for the nuclei count in test [2] and in test [3] were 95.8% and 93.2%, respectively. The fluorescence slope in test [4] is -0.571 (inactive). Moreover, the NADPH fluorescence slope in test [5] is -3e-06 (inactive). Also, in test [6], the slope is 0.00637 (inactive).

Consider `Cc1ccc2nc(NC(=O)CN(C)S(=O)(=O)c3cccc4nsnc34)sc2c1`, for which, in test [1], the cell count came out at 379. Moreover, the inhibition was -5.3% (inactive) in test [1], -38.2% (inactive) in test [3], 32.6% (inactive) in test [7] and 25% (inactive) in test [8]. Besides, the inhibition of aggregation in test [2] is -0.2% (inactive). In addition, the nuclei count in test [2] was determined as 113%; in test [3], 101%. Moreover, in test [4], the fluorescence slope was -0.41 (inactive). Moreover, the NADPH fluorescence slope in test [5] is -4.4e-05 (inactive). For the same compound, the slope in test [6] was 0.00524 (inactive).

For the compound `O=C(COc1ccc(=O)n(-c2ccccc2)n1)Nc1ccccc1`, the cell count in test [1] was determined as 600. In addition, the inhibition in test [1] was 8% (inactive); in test [3], 23.8% (inactive); in test [7], 9.72% (inactive); in test [8], 23.6% (inactive). Also, in test [2], the inhibition of aggregation was -6.4% (inactive). Moreover, the nuclei count in test [2] was determined as 114%; in test [3] it was 119%. In test [4], the fluorescence slope was -0.471 (inactive). Further, in test [5], the NADPH fluorescence slope was 7.6e-06 (inactive). The slope in test [6] is 0.00619 (inactive).

With `O=C(OCc1ccc2c(c1)OCO2)c1ccc(S(=O)(=O)N2CCCCC2)cc1`, in test [1], the cell count was found to be 732. For the same compound, the inhibition in test [1] is 4.4% (inactive); in test [3], 83.3% (active); in test [7], 7.08% (inactive); in test [8], 9.8% (inactive). Further, the inhibition of aggregation in test [2] is -6.1% (inactive). Further, the nuclei count in test [2] was determined as 102%; in test [3] it was 87.7%. Besides, in test [4], the fluorescence slope is -0.415 (inactive). Moreover, the NADPH fluorescence slope in test [5] was -5.1e-05 (inactive). The slope in test [6] is 0.00821 (inactive).

On to `COc1ccc(Cn2nnnc2CN2CCOCC2)cc1`, for which the cell count in test [1] amounted to 476. Besides, the inhibition in test [1] is 2.5% (inactive); in test [3] it was 1% (inactive); in test [7], 16.9% (inactive); in test [8], 15.2% (inactive). Besides, in test [2], the inhibition of aggregation was -2.3% (inactive). The nuclei count in test [2] came out at 108%; in test [3], 97.7%. In test [4], the fluorescence slope was -0.441 (inactive). The NADPH fluorescence slope in test [5] was 1.6e-05 (inactive). For the same compound, the slope in test [6] is 0.00479 (inactive).

On to `Cc1cccc(OCC(=O)N(Cc2cccs2)C2CCS(=O)(=O)C2)c1C` (centres undefined), for which the cell count in test [1] was determined as 220. For the same compound, the inhibition in test [1] was 2.4% (inactive); in test [3], -142% (inactive); in test [7] it was 13.8% (inactive); in test [8], 16.1% (inactive). For the same compound, the inhibition of aggregation in test [2] is 0.4% (inactive). Moreover, the nuclei count in test [2] was found to be 88.1%; in test [3], 112%. Besides, in test [4], the fluorescence slope was -0.639 (inactive). In test [5], the NADPH fluorescence slope is -3.9e-05 (inactive). Further, the slope in test [6] is 0.00768 (inactive).

As to `CC1Cc2ccccc2N1S(=O)(=O)c1ccc2c(c1)n(C)c(=O)c(=O)n2C` (centres undefined), the cell count in test [1] was found to be 339. Moreover, the inhibition in test [1] was 6.6% (inactive); in test [3] it was -21.1% (inactive); in test [7], 19.2% (inactive); in test [8], 17.1% (inactive). Besides, the inhibition of aggregation in test [2] was -25.5% (inactive). The nuclei count in test [2] came to 96.4%; in test [3], 111%. Also, the fluorescence slope in test [4] was -0.43 (inactive). For the same compound, the NADPH fluorescence slope in test [5] was 6.1e-06 (inactive). Besides, the slope in test [6] is 0.00562 (inactive).

Take `COC(=O)c1ccc(-c2ccco2)n1Cc1nc(-c2ccc(OC)c(OC)c2)oc1C`: the cell count in test [1] was determined as 470. In addition, the inhibition was -0.5% (inactive) in test [1], -28% (inactive) in test [3], 12.2% (inactive) in test [7] and -0.464% (inactive) in test [8]. Further, the inhibition of aggregation in test [2] is 19% (inactive). For the same compound, the nuclei count stood at 113% in test [2] and 93.4% in test [3]. Also, the fluorescence slope in test [4] was -0.308 (inactive). In test [5], the NADPH fluorescence slope is -4.8e-05 (inactive). In test [6], the slope is 0.00465 (inactive).

Consider `CCc1ccccc1NC(=O)CSc1ncn[nH]1`, for which the cell count in test [1] is 306. In addition, the inhibition is 9% (inactive) in test [1], 40% (inactive) in test [3], 1.64% (inactive) in test [7] and 32.7% (inactive) in test [8]. The inhibition of aggregation in test [2] is -8.6% (inactive). Further, the results for the nuclei count in test [2] and in test [3] were 101% and 102%, respectively. For the same compound, the fluorescence slope in test [4] is -0.397 (inactive). For the same compound, the NADPH fluorescence slope in test [5] is -1.9e-06 (inactive). Moreover, the slope in test [6] is 0.00367 (inactive).

Turning to `CCN(CC)S(=O)(=O)N1CCC(C(=O)NC2CCCc3ccccc32)CC1` (centres undefined), the cell count in test [1] came out at 690. For the same compound, the inhibition in test [1] is 5.7% (inactive); in test [3], -8.8% (inactive); in test [7], -11.5% (inactive); in test [8], -8.15% (inactive). The inhibition of aggregation in test [2] was -6.5% (inactive). Further, the nuclei count in test [2] was 95%; in test [3], 116%. Also, the fluorescence slope in test [4] is -0.49 (inactive). Also, in test [5], the NADPH fluorescence slope is 8.8e-05 (inactive). Moreover, the slope in test [6] is 0.00498 (inactive).

In the case of `O=C(c1ccc2c(c1)OCO2)N1CCCN(C(=O)c2ccc3c(c2)OCO3)CC1`, the cell count in test [1] was 522. Also, the inhibition in test [1] was 5% (inactive); in test [3] it was -123% (inactive); in test [7], 15.7% (inactive); in test [8] it was 28.5% (inactive). For the same compound, in test [2], the inhibition of aggregation is -1.1% (inactive). Besides, the nuclei count turned out to be 103% in test [2] and 106% in test [3]. Besides, the fluorescence slope in test [4] was -0.417 (inactive). In addition, the NADPH fluorescence slope in test [5] is -0.0001 (inactive). Further, the slope in test [6] is 0.0056 (inactive).

Turning to `O=S(=O)(Nc1ccn(-c2ccccc2)n1)c1ccc(Br)cc1`, the cell count in test [1] amounted to 395. The inhibition in test [1] was -1.6% (inactive); in test [3], -35.6% (inactive); in test [7] it was 10.7% (inactive); in test [8], 17.4% (inactive). Further, the inhibition of aggregation in test [2] was 20.2% (inactive). The results for the nuclei count in test [2] and in test [3] were 98% and 119%, respectively. Besides, the fluorescence slope in test [4] is -0.413 (inactive). Besides, the NADPH fluorescence slope in test [5] was 0.000106 (inactive). Also, the slope in test [6] was 0.00791 (inactive).

In the case of `CCOC(=O)N1CCN(C(=O)Cn2ncn3nc(-c4cccs4)cc3c2=O)CC1`, in test [1], the cell count was determined as 313. Moreover, the inhibition is -0.8% (inactive) in test [1], 9.5% (inactive) in test [3], -1.73% (inactive) in test [7] and -47.5% (inactive) in test [8]. The inhibition of aggregation in test [2] is 14.8% (inactive). Moreover, the nuclei count in test [2] stood at 79.5%; in test [3], 88.5%. Besides, the fluorescence slope in test [4] is -0.404 (inactive). Further, the NADPH fluorescence slope in test [5] is 2e-05 (inactive). Further, the slope in test [6] was 0.00387 (inactive).

As for `COc1cc(OC)cc(C(=O)N2c3ccc(F)cc3CCC2C)c1` (centres undefined), the cell count in test [1] was found to be 282. The inhibition in test [1] is -4.7% (inactive); in test [3], -85.9% (inactive); in test [7], 12.9% (inactive); in test [8], 21.8% (inactive). The inhibition of aggregation in test [2] is 19% (inactive). Besides, the nuclei count in test [2] turned out to be 83.6%; in test [3], 103%. The fluorescence slope in test [4] was -0.524 (inactive). Besides, the NADPH fluorescence slope in test [5] was -4.4e-05 (inactive). Also, the slope in test [6] was 0.0061 (inactive).

The values above are taken from PubChem BioAssay.
